High-throughput results deposited in PubChem BioAssay by several laboratories.
eIF4H inh: human eIF4H binding inhibitors, primary screen, translation initiation inhibitor project, biochemical, uHTS, fluorescence polarization. Eukaryotic translation initiation factor 4H (Homo sapiens), Q15056. eIF4H fluorescence polarization binding assay. inhibition, % at 35 µM. actives 0.94% (n = 290,000). AID 2012, 2009;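 also: calls also rest on retests at 20 µM and on dose response follow-up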
PABP FP inh: PABP poly(A) RNA binding inhibitors, primary screen, biochemical, fluorescence polarization, uHTS; calls only at 35 µM; actives 1% (n = 290,000); AID 2014, 2009;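 also: calls also rest on retests at 20 µM and on dose response follow-up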
PABP1 MLLE inh: inhibitors of PABP1 MLLE–PAM2 peptide binding, primary screen, biochemical, fluorescence polarization, FITC-PAM2, GST-MLLE; Polyadenylate-binding protein 1 (Homo sapiens), P11940; inhibition, % at 20 µM; actives 0.36% (n = 360,000); in the data active = inhibition above about 35%, passing the limit was not always enough
EBV gp42 block: Epstein-Barr virus gp42 inhibitors, primary screen, biochemical, uHTS, fluorescence polarization; actives 0.42% (n = 220,000); Fluorescence polarization binding assay, mP read-out; Glycoprotein 42 (Epstein-Barr virus (strain AG876)), Q1HVG2; inhibition, % (tested at 21.74 µM); in the data active = inhibition above about 50%
MEX-5 binding: MEX-5 zinc finger RNA-binding disruptors – biochemical, C. elegans, fluorescence polarization, MLPCN library, primary screen; activity score (negative = inhibition of binding), % at 10 µM; Zinc finger protein mex-5 (Caenorhabditis elegans), Q9XUB2; AID 1832, 2009; actives 0.38% (n = 300,000); MEX-5/FITC-TCR2 RNA binding; active compounds read low;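 active = inhibition past about -25% in most replicates, and total fluorescence under double the plate's negative control median, limit read from the data; inconclusive = replicates evenly split on the limit, or fluorescence at least double controls; inactive = too little inhibition in most replicates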
Target sequence (Q9XUB2 whole entry, looked up): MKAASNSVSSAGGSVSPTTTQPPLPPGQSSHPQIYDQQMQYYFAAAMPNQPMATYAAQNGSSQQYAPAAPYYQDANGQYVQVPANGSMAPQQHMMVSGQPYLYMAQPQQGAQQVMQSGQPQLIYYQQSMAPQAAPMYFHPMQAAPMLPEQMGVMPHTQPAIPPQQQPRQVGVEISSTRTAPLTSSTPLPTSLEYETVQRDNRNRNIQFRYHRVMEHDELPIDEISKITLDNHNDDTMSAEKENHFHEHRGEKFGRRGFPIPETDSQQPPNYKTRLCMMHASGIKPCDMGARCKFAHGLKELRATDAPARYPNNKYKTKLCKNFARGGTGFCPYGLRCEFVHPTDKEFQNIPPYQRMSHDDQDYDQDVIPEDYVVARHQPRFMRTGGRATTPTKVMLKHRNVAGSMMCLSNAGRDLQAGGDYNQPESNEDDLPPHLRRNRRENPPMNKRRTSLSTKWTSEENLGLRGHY
A number is an active result; . = inactive; ? = inconclusive; / = not tested or not shown; + = active, no number; ! = not confirmed by another sample. Hits are enriched below; roughly 1.8% of the tested compounds scored in any of these assays. Unless noted, no rule for the calls is given here.

SMILES	eIF4H inh	PABP FP inh	PABP1 MLLE inh	EBV gp42 block	MEX-5 binding
CCc1nc2c(OCc3ccccc3)cccn2c1N(C)C(=O)c1ccc2c(c1)OCO2	/	/	.	/	/
CC(=O)Nc1ccc(S(=O)(=O)N(C)CC(=O)OC(C)C(=O)NC2(C#N)CCCCC2)cc1 (stereo not drawn)	/	/	.	/	/
CCN(CC)S(=O)(=O)c1cccc(C(=O)N/N=C2\CCCC(=O)C2)c1	.	+	.	.	.
Cc1ccc(C)c2nc3sc(C(=O)N4CCCc5ccccc54)c(N)c3cc12	.	.	.	142	.
O=c1oc2ccc3ccccc3c2cc1-c1nnc(-c2cccs2)o1	.	.	.	.	.
COc1ccc(S(=O)(=O)NCc2ccc(C(=O)NCCN(C)Cc3ccccc3)cc2)cc1	/	/	.	/	/
CC1C(=O)N(Cc2cn(CCC3OCCCO3)nn2)CCS(=O)(=O)N1Cc1ccc(-c2ccc(Cl)c(Cl)c2)cc1 (stereo not drawn)	/	/	.	/	/
CC(C)(C)S(=O)N1Cc2cc(C(=O)N[C@@H]3CCN(Cc4ccccc4)C3)nc(-c3cccc(-c4cc5ccccc5o4)c3)c2[C@@H]1CCO (stereo partly drawn)	/	/	.	/	/
COc1ccc(/C=C2\SC(=S)N(CCCC(=O)Nc3ccccc3C(=O)O)C2=O)cc1OC	.	+	.	/	.
CCCc1nc2c(=O)n(C)c(=O)[nH]c2n1C	53.4	+	.	.	.
CCCCC1=CC2=C(c3ccco3)C(=O)C(C)(OC(=O)c3ccc(OC)cc3)C(=O)C2=CN1C1CCCC1 (stereo not drawn)	/	/	/	/	-29
O=C(O)COc1ccc(/C=N/NC(=O)c2ccc(-c3csc(Nc4ccc(Cl)cc4)n3)cc2)cc1	97.9	.	.	92.5	.
Fc1ccc(-c2nc3ccc(Cl)cn3c2Cc2cccc(F)c2)cc1	/	/	.	/	/
OCC(O)CNC(=S)NC1CCCCC1 (stereo not drawn)	.	.	42	.	.
Nc1ncnc(NNC(=O)CNC(=O)c2c(F)cccc2Cl)c1[N+](=O)[O-]	.	.	.	.	-66
OC[C@@H]1CN(Cc2ccc(-c3ccccc3)cc2)C[C@H](n2cnc3c(NCc4ccco4)ncnc32)O1	/	/	.	/	/
CCOC(=O)C1CCCN(C(=O)c2cncc(Br)c2)CC1 (stereo not drawn)	/	/	.	/	/
COc1ccc(C(=O)O)cc1NC(=S)NC(=O)CSc1ccc(Cl)cc1	.	.	40	/	.
Cc1ccc(OC(=O)COc2ccccc2)c(-n2nc3ccccc3n2)c1	.	.	.	.	.
COc1cc(/C=C2\SC(=Nc3ccccc3)N(CCc3c[nH]c4ccccc34)C2=O)ccc1OC(C)C(=O)O (stereo not drawn)	.	.	.	.	.
C/C(=N\Nc1ccc(C(=O)O)cc1)c1ccc(Br)cc1	50.9	.	.	.	.
Cc1cc2nc(C3CCCCC3)c(Cc3cccc(F)c3)n2c(C)c1Br	/	/	.	/	/
N#CC1=C(N)Oc2cc(N)ccc2C1c1ccc(F)cc1F (stereo not drawn)	.	+	.	/	.
Cc1cc2cc(C(c3nnnn3Cc3ccco3)N3CCc4ccccc43)c(=O)[nH]c2cc1C (stereo not drawn)	26	+	.	.	.
COc1ccc2c(=O)c3c(=O)n(Cc4ccco4)c(-c4ccco4)nc3oc2c1	86	+	.	.	/
SMILES	eIF4H inh	PABP FP inh	PABP1 MLLE inh	EBV gp42 block	MEX-5 binding
Cc1[nH]c(=O)[nH]c(=O)c1CSCC(=O)OCC(=O)Nc1ccccn1	.	.	.	51	.
COc1ccc(C2C=C(c3ccc(Br)cc3)Nc3nc(N4C(=O)CCC4=O)nn32)cc1 (stereo not drawn)	.	.	.	68	-28
COc1ccccc1C(=O)NC(CCSC)C(=O)NC1CC1 (stereo not drawn)	/	/	.	/	/
CCCCNC(=O)c1ccc2nc(CC)c(N(CC)CCOC)n2c1	/	/	.	/	/
O=C(CCN1C(=O)C2C3C=CC(C3)C2C1=O)N1CCCCC1 (stereo not drawn)	.	.	.	.	.
COc1ccc2nc(Cl)c(C3CC(c4ccco4)=NN3C(=O)CCCC(=O)O)cc2c1 (stereo not drawn)	.	.	.	.	.
COc1c(C)cc(C(O)c2ncc(-c3ccccc3F)[nH]2)cc1C (stereo not drawn)	/	/	.	/	/
CCn1c(SCC(=O)NC(=O)NCc2ccco2)nc2sc(C)c(C)c2c1=O	81.7	+	.	.	.
CN1CCc2c(sc3c2C(=O)NC(c2ccco2)N3)C1 (stereo not drawn)	.	.	.	.	.
N#CC1=C(N)N2C(=C(C#N)C1c1ccccc1)Sc1ccccc12 (stereo not drawn)	.	.	/	90.2	-32.5
Cc1ccc(/C=C/C2=Cc3c(sc(NC(=O)CSc4n[nH]c(N)n4)c3C#N)C(C)(C)C2)o1	?	?	/	77	.
CC(=Nc1ccc(Br)cc1)c1sc2ccccc2c1O	.	.	.	.	-30.0
COc1ccc([C@H]2C[C@@H](O)[C@H](n3cc(-c4ccc(F)cc4)nn3)CN2C(=O)C2CCCCC2)cc1	/	/	.	/	/
COc1cc(/C=N\NC(=O)Cn2nnc3ccccc32)cc(OC)c1OC	.	.	.	.	.
Cc1ccc(O)c(C=Nc2cc(C)ccc2O)c1	.	.	.	.	.
N#Cc1c(-c2ccncc2)c2c([nH]c1=S)CCCC2	.	.	.	.	.
c1cnc(N2CCN(Cc3ccc4c(c3)OCO4)CC2)nc1	51!	+!	.	.	.
O=C(/C=C/c1ccco1)c1cccnc1	56	+	.	/	.
CCN(CC)C(=O)c1cccc(-c2csc(C(C)(O)c3ccncc3)n2)c1 (stereo not drawn)	/	/	.	/	/
Cc1ccc(N2CCN(C(=O)c3cc(-c4ccc(F)cc4)[nH]c3C)CC2C)cc1 (stereo not drawn)	?	+	.	/	.
COC(=O)c1c(NC(=O)c2ccc(C)o2)sc2c1CCCCC2	.	.	37	.	.
O=C1C=C(O)c2c(O)cc(O)c(O)c2C1=O	/	/	.	/	-100
Cc1cc(C)c2nc(-c3ccccn3)cc(C(=O)NCc3cc(C)n(C)n3)c2c1	.	.	.	.	.
CC1(C)Nc2ccc(O)cc2-c2c1ssc2=S	.	+	.	.	.
CCc1nc2ccc(C(=O)NCC3CCCCC3)cn2c1N(C)Cc1nccs1	/	/	.	/	/
CSc1nc(SCC(N)=O)c2c3c(sc2n1)CN(C)CC3	.	.	.	.	.
Cc1cccc(N2C(=S)NC3c4cc(Cl)ccc4OC2(C)C3C(=O)N(C)C)c1 (stereo not drawn)	.	.	.	.	.
O=C1N=c2ccc(Br)cc2=C1c1sc(=O)[nH]c1O	.	.	/	/	-26
CCCOc1ncnc2c1[nH]c1ccccc12	.	.	.	.	.
Cc1cc(/C=N/NC(=O)COc2cccc3cccnc23)c(C)n1-c1ccc(O)cc1	.	+	.	.	.
